A selection: hits, their analogues and other compounds. The true share with any hit is near 4.2%.
PrPC surface inh = reduces human prion protein on the cell surface. P04156. cell surface PrPC, TR-FRET read-out. inhibition, % at 13.8 µM. 0.43% of 370,000 active. AID 720596; in the data active = inhibition above about 24%
RecA splice inh = Mtb RecA intein splicing inhibition; cell-free RecA intein splicing, fluorescence; P9WHJ3; 0.75% of 290,000 active; AID 2221; inhibition, % (test concentration not listed); in the data active = inhibition above about 30%
Target sequence (P9WHJ3 whole entry, looked up, canonical isoform): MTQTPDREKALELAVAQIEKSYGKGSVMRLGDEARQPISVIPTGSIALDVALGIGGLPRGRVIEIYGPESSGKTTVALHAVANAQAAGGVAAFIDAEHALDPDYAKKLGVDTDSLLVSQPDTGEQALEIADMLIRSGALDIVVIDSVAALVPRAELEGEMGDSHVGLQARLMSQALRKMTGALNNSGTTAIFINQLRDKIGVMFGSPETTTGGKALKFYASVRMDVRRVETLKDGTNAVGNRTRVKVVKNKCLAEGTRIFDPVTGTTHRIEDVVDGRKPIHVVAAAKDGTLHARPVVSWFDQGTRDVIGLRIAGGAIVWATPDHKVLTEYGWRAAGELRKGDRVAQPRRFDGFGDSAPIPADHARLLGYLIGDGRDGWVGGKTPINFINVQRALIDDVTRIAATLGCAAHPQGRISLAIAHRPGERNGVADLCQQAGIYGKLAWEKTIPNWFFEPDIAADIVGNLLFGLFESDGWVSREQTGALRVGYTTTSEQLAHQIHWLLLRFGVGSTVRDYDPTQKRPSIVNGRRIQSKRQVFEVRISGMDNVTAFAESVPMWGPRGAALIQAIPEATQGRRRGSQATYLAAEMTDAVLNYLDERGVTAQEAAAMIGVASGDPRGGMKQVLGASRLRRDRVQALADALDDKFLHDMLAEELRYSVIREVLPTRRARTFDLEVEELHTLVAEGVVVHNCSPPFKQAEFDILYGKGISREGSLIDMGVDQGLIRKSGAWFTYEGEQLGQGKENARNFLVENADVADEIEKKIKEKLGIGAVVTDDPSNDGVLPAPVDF
BJeLR viability = BJeLR cell viability loss. BJeLR (HRASV12) viability, CellTiter-Glo ATP luminescence, 48 h. inhibition, % (test concentration not listed). 0.17% of 300,000 active; in the data active = inhibition above about 50%
GDH-TPI inh = inhibits GDH-TPI coupling enzymes, artifact for Mtb FBA screen; GDH-TPI coupled enzyme counterscreen, NADH absorbance; 1.2% of 360,000 active; inhibition, % at 4.8 µM; in the data active = inhibition above about 30%
FBA Mtb inh = inhibitors of M. tuberculosis fructose-bisphosphate aldolase. 2.3% of 360,000 active. AID 588726. purified M. tuberculosis FBA, fluorescence read-out. inhibition, % at 1 µM; in the data active = inhibition above about 27%
GFP chromophore = counter-screen: blocks GFP chromophore formation; 83% of 2,100 active; shares compounds with RecA splice inh; EC50, µM; cell-free GFP chromophore formation, fluorescence; call rule not given here
Each line names hits and unclear results; the compound was inactive in the other large screens (follow-up assays come after a bar, where shown).

CC1=NN(c2ccc(S(=O)(=O)O)cc2Cl)C(=O)C1	RecA splice inh 82 | GFP chromophore 30
COc1cc(/C=C2\C(=O)ON=C2c2ccc(Cl)cc2)ccc1O	none (no result: GDH-TPI inh, FBA Mtb inh)
Cc1ccc(Sc2ccc(NC(=O)CCl)cc2)c(C)c1	RecA splice inh 89.9 (no result: GDH-TPI inh, FBA Mtb inh) | GFP chromophore 8.1
O=C1C=C(N2CCOCC2)c2ccccc2C1=O	RecA splice inh 97 | GFP chromophore 0.56
COc1ccc2c(c1)CCCN2C(=O)C1CCCN(S(=O)(=O)c2ccccc2)C1 (stereo not given)	none (no result: RecA splice inh, BJeLR viability, GDH-TPI inh, FBA Mtb inh)
Cc1[nH]c2ccccc2c1CCCO	none (no result: GDH-TPI inh, FBA Mtb inh)
CN(C)S(=O)(=O)c1cccc(C(=O)N/N=C\c2ccc(-c3ccccn3)cc2)c1	none (no result: RecA splice inh, BJeLR viability, GDH-TPI inh, FBA Mtb inh)
CCC(=O)N1CCc2cc(Br)c(S(=O)(=O)NCCCN(CC)Cc3ccccc3)cc21	none (no result: RecA splice inh, BJeLR viability, GDH-TPI inh, FBA Mtb inh)
COc1ccc2c(c1)-c1nc(/N=C/c3c(O)ccc4ccccc34)sc1CC2	RecA splice inh 51 | GFP chromophore inactive
CC(=O)N(CCC(Cc1ccccc1)c1ccc2c(c1)OCO2)Cc1ccccc1F (stereo not given)	RecA splice inh 36 | GFP chromophore inactive
CCCCCn1cc(CCC(=O)Nc2ccc(N(C)c3ccccn3)cc2)c2ccccc21	none (no result: RecA splice inh, BJeLR viability, GDH-TPI inh, FBA Mtb inh)
COC(=O)C1=C(C)N(CC(C)C)C(=S)NC1c1cccc(Br)c1 (stereo not given)	none (no result: RecA splice inh, BJeLR viability, GDH-TPI inh, FBA Mtb inh)
CCC(C)[C@@H](NC(=O)OC(C)(C)C)c1nnc(S(=O)(=O)Cc2cccc(C)c2)o1 (stereo not given in full)	RecA splice inh 36.9 | GFP chromophore 30.8
O=S(=O)(c1sccc1Br)n1c(CN2CCOCC2)nc2ccccc21	none (no result: RecA splice inh, BJeLR viability, GDH-TPI inh, FBA Mtb inh)
CCCc1noc2c1C(c1ccoc1)C(C#N)=C(N)N2 (stereo not given)	RecA splice inh 79 | GFP chromophore inactive
O=C1c2ccccc2C(=O)c2c1oc(C(F)(F)F)c2C(=O)c1ccccc1	RecA splice inh 39.2 | GFP chromophore inactive
COC(=O)c1scc(C)c1NC(=O)/C=C/C(=O)O	none
COCCNC(=O)c1c(N)n(/N=C/c2ccc(F)cc2)c2nc3ccccc3nc12	none
OC(c1ccccc1)(c1nc(-c2cccc(C(F)(F)F)c2)cs1)C(F)(F)F (stereo not given)	none (no result: RecA splice inh, BJeLR viability)
CC1C=CCC2C(=O)N(c3ccccc3OC(=O)c3ccco3)C(=O)C12 (stereo not given)	none
Clc1ncnc2scc(C3COc4ccccc4O3)c12 (stereo not given)	RecA splice inh 67 | GFP chromophore 20
CSc1ccc(C=Nn2c(-c3cc(C)[nH]n3)n[nH]c2=S)cc1	none (no result: RecA splice inh, BJeLR viability, GDH-TPI inh, FBA Mtb inh)
COc1cc(OC)cc(C(=O)Nc2ccc(-c3nc4ccccc4o3)cc2)c1	none
O=C1CCCC(O)=C1C(C#Cc1ccccc1)C1=C(O)CCCC1=O	RecA splice inh 30 (no result: PrPC surface inh) | GFP chromophore 12
COc1ccccc1C=NNC(=O)CSc1nc2ccccc2n1Cc1ccc(Cl)cc1	none (no result: RecA splice inh, BJeLR viability, GDH-TPI inh, FBA Mtb inh)
COc1ccc(C(=O)n2nnc3ccccc32)cc1Br	RecA splice inh 34.5 (no result: PrPC surface inh) | GFP chromophore inactive
CCCC(=O)OCCNc1cc(Sc2nc3ccccc3[nH]2)c2nonc2c1[N+](=O)[O-]	RecA splice inh 96 | GFP chromophore 0.96
COC(=O)[C@]12C[C@H](CC(=O)N3CCN(C(=O)c4ccco4)CC3)C(=O)N(Cc3ccccc3)C1=C[C@H](C(C)(C)C)O[C@@H]2C	none (no result: RecA splice inh, BJeLR viability, GDH-TPI inh, FBA Mtb inh)
O=S1(=O)N[C@H](Cc2ccccc2)COc2cc(Br)ccc21	none (no result: RecA splice inh, BJeLR viability, GDH-TPI inh, FBA Mtb inh)
CC1=NN(c2ccc(Cl)c(C(=O)O)c2)C(=O)C1	RecA splice inh 95 | GFP chromophore 5.6
CC(=O)OCCN(C)c1cc(SC(C)C)c2nonc2c1[N+](=O)[O-]	RecA splice inh 34 | GFP chromophore inactive
C=CCn1c(COc2ccc(C)cc2)nnc1SCC(=O)Nc1cc(Cl)cc(Cl)c1	none (no result: RecA splice inh, BJeLR viability, GDH-TPI inh, FBA Mtb inh)
COc1ccc(NC(=O)C(=O)NNC(=O)c2cccs2)c(OC)c1	GDH-TPI inh 36.2
CC(Oc1cc2oc(=O)c3c(c2cc1Cl)CCCC3)C(=O)NCc1ccccn1 (stereo not given)	none
COC(=O)C[C@]1(C(=O)OC)CN(C#N)N(c2ccc(Cl)cc2)C12c1ccccc1-c1ccccc12	PrPC surface inh 74.9, RecA splice inh 73.7, BJeLR viability 66.9 | GFP chromophore 4.65
CCOC(=O)/C=c1\s/c(=C(\C#N)C(N)=O)n(-c2ccccc2)c1=O	RecA splice inh 48.9 | GFP chromophore 24.2
CCOC(=O)[C@@]12CCCC=C1N(CCc1ccc(Cl)cc1)C(=O)[C@H]2CC(=O)N1CCCCC1	none (no result: RecA splice inh, BJeLR viability, GDH-TPI inh, FBA Mtb inh)
NS(=O)(=O)c1cc2c(cc1Cl)NC(C1CC3C=CC1C3)NS2(=O)=O (stereo not given)	none (no result: RecA splice inh, BJeLR viability)
CC(=O)Oc1ccc(/C=C2/C(=O)N(c3ccccc3)N=C2C)cc1	RecA splice inh 93 | GFP chromophore 3.5
COc1ccc(/C=C/C(=O)c2ccncc2)c2ccccc12	RecA splice inh 56.9 | GFP chromophore 22.6
CCn1cc(/C=C(\NC(=O)c2ccccc2Cl)C(=O)N2CCOCC2)c2ccccc21	none
COc1ccc(CCNCC(O)COc2cccc(C)c2)cc1OC (stereo not given)	none (no result: RecA splice inh, BJeLR viability, GDH-TPI inh, FBA Mtb inh)
CC1=NN(C)C(=O)C1Cc1c(F)cccc1Cl (stereo not given)	RecA splice inh 79.7 | GFP chromophore 16.8
CN1CCSc2ccc(C(=O)Nc3cccc(F)c3)cc21	none
Cc1c(CC(=O)N2CCC(C(N)=O)CC2)c(=O)oc2cc3c(cc12)CCC1(CCCCC1)O3	FBA Mtb inh active
CCOC(=O)N[C@@H](Cc1cccnc1)C(=O)N1CCC[C@H]1C(=O)NC1CCCC1	none (no result: RecA splice inh, BJeLR viability, GDH-TPI inh, FBA Mtb inh)
CCOC(=O)c1nnc(-c2ccc(C)cc2)nc1Sc1cccc(Cl)c1	none
CC(=O)Nc1ccc(NCCc2cccs2)cc1	none (no result: RecA splice inh, BJeLR viability, GDH-TPI inh)
O=C(Oc1ccc(N(C(=O)c2ccncc2)S(=O)(=O)c2ccc(Cl)cc2)cc1)c1ccncc1	RecA splice inh 38 | GFP chromophore 33
CCSc1nnc(-c2ccc(C)cc2)c2ccccc12	none
O=C(Cc1ccc2c(c1)OCO2)N1CCC(n2nc(-c3ccccc3)oc2=O)CC1	none (no result: RecA splice inh, BJeLR viability, GDH-TPI inh, FBA Mtb inh)
C=CCNC(=O)c1c(N)n(Cc2ccco2)c2nc3ccccc3nc12	FBA Mtb inh 113
Cc1cc2c3c(c1)C(C)CC(C)(C)N3C(=O)C2=C(C#N)C#N (stereo not given)	RecA splice inh 39 | GFP chromophore 3.7
COC(=O)[C@]12C[C@H](CC(=O)NCC3CCCCC3)C(=O)N(CCc3ccc(OC)c(OC)c3)C1=C[C@H](C(C)(C)C)O[C@@H]2C	none (no result: RecA splice inh, BJeLR viability, GDH-TPI inh, FBA Mtb inh)
COc1ccc(-n2c(SCC(=O)Nc3ccc(S(=O)(=O)Nc4cc(C)nc(C)n4)cc3)nnc2-c2ccco2)cc1	none (no result: RecA splice inh, BJeLR viability, GDH-TPI inh, FBA Mtb inh)
CC1=NN(c2ccc(C(=O)O)c(N)c2)C(=O)C1	RecA splice inh 69 | GFP chromophore 2.6
COc1ccc(/C=C/C(=O)NC(=S)NNC(=O)[C@H]2C[C@@H]2c2ccccc2)cc1OC	GDH-TPI inh 44
O=C(CCl)N(C/C=C/c1ccccc1)c1ccc2c(c1)OCCO2	RecA splice inh 85 | GFP chromophore 3
COc1cc(OC)c(OC)cc1/C=N/NC(=S)NCCN1CCOCC1	none
COc1cc(C(=O)OCC(=O)c2cc(C)n(C)c2C)cc(OC)c1OC	none

High-throughput results as filed in PubChem.
